Data from ChEMBL document CHEMBL1157539, “Thousands of chemical starting points for antimalarial lead identification” (Nature, 2010).

Tested on: HepG2
Assay: GSK_TCMDC: Percent inhibition of human HepG2 cell line. Test compounds present at 10uM.
Type: functional

Compound | Inhibition
Cc1cc(N[C@@H](CC(C)C)C(=O)NCCOc2ccccc2)nc(Nc2ccccc2)n1.O=C(O)C(F)(F)F | 9%
COc1cc(C)nc2ccc(NC(=O)Nc3ccccc3[N+](=O)[O-])cc12 | 6%
CNC(=O)c1cc(S(=O)(=O)N2CCN(c3ccccn3)CC2)cs1 | 0%
N#Cc1ccc2c(c1)CCN(CCCn1c(-c3ccc4ccccc4c3)nc3ccncc31)CC2 | 38%
CC(C)NC(=O)c1cccc(-c2ccc(OCCN3CCCC3c3cc4ccccc4[nH]3)cc2)c1 (stereo not drawn) | 25%
CN1CCN(c2ccnc3ccc(NC(=O)c4ccc(Cl)c(Cl)c4)cc23)CC1 | 4%
CC(C)CCC[C@@H]([C@@H](CC1CCCCC1)C(=O)N[C@@H](CCCCNC(=O)OCc1ccccc1)C(=O)Nc1nccs1)N(O)C=O | 0%
COCCNCc1cccc(C#Cc2cc3ncnc(Nc4ccc(OCc5cccc(F)c5)c(Cl)c4)c3s2)n1 | 35%
NC(=O)c1cccc(C(=O)Nc2cccc(-c3cccc(-c4nc5cc(C(F)(F)F)ccc5[nH]4)c3)c2)c1 | 71%
C[C@@H]([C@@H](CCCCc1ccccc1)C(=O)N[C@H](C(=O)Nc1cccnc1)C(C)(C)C)N(O)C=O | 0%
O=C(/C=C/c1ccc(Cl)c(Cl)c1)NCCCCCN1CCCN(C(=O)Nc2ccc([N+](=O)[O-])cc2)CC1 | 32%
Cc1ccc(NC(=O)c2ccc(CN3CCCN(Cc4cccc(O)c4)CC3)cc2)cc1C.O=C(O)C(F)(F)F | 33%
COc1ccc(C(=O)Nc2ccc(-c3nc4cc(C)ccc4[nH]3)cc2)cc1OC | 70%
